Screens: PubChem, National Center for Advancing Translational Sciences (NCATS)
DT40 TDP1 CPT: qHTS for Inhibitors of human tyrosyl-DNA phosphodiesterase 1 (TDP1): qHTS in cells in presence of CPT | chicken DT40 Tdp1-/-;hTDP1 cells + 20 nM CPT, ATP luminescence, 48 h | Potency, µM (titrated, usually from 46.2 µM), for the others: top-dose activity change, negative = growth inhibition, most hits filed as inhibitors | hit rate 12% among 420,000 | AID 686979, 2013; also: potency is read from the fitted curve at half-maximal effect; nearly all actives have a fitted effect of over 55% in size
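Cell growth measured by CellTiter-Glo luminescence after a minimum 48 h, 37 C compound exposure with 20 nM CPT in Tdp1-knockout DT40 cells stably expressing hTDP1, seeded 400/well; qHTS titration format.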
IL-1B inflam inh: qHTS for Inhibitors of Inflammasome Signaling: IL-1-beta AlphaLISA Primary Screen; THP-1 LPS/ATP IL-1B secretion, AlphaLISA, 16 h; hits give low values; activity change, % at 57.5 µM; hit rate 4.7% among 360,000; AID 743279, 2014; in the data active = activity change below about -50%; inconclusive = mostly about -30% to -49%
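Secreted IL-1B measured by AlphaLISA bead assay after 16 h compound exposure of THP-1 cells; compounds (final up to 57.5 uM) added 1 h before LPS (250 ng/mL) and ATP (1.25 mM) stimulation; lower signal means less secretion.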
RORgamma inh: qHTS for inhibitors of ROR gamma transcriptional activity; Nuclear receptor ROR-gamma (Mus musculus), P51450; Drosophila S2 Gal4-RORgamma UAS-luciferase reporter, 20 h; Potency, µM (doses to about 53.6 µM), for the others: at the top dose activity change, negative = inhibition, hits mostly inhibitors; hit rate 5.4% among 310,000; AID 2551, 2010; also: potency is read from the fitted curve at half-maximal effect; nearly all actives have a fitted effect of over 60% in size
Target sequence (P51450 whole entry, looked up, the tested form may be a part): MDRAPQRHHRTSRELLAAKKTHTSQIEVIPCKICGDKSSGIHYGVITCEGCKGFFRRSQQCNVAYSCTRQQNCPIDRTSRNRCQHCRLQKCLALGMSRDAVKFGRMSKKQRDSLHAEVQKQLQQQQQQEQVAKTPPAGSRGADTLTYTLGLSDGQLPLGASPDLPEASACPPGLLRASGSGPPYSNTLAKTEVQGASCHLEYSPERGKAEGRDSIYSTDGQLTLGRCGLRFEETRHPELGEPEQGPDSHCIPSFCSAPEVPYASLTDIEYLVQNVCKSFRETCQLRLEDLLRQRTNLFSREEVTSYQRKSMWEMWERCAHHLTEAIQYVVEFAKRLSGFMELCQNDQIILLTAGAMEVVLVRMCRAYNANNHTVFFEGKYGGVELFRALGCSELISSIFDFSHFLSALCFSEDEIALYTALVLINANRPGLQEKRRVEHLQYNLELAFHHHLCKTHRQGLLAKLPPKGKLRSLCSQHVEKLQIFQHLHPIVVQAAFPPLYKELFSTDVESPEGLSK
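Luciferase reporter read in Schneider cells carrying Gal4-RORγ (mouse) and UAS-Photinus luciferase; cells given compound 1 h before 700 uM copper sulfate induction, then incubated 20 h at ambient temperature.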
ELG1 DNA repair: qHTS screen for small molecules that inhibit ELG1-dependent DNA repair in human embryonic kidney (HEK293T) cells expressing luciferase-tagged ELG1 | hit rate 2.3% among 330,000 | HEK293T ELG1-luciferase reporter, luminescence, 16 h; DNA damage induced by 5-fluorouridine | AID 504467, 2011 | Potency, µM (doses to about 46.1 µM), inactives show at the top dose activity change, negative = inhibition, most hits filed as inhibitors; also: potency is read from the fitted curve at half-maximal effect; nearly all actives have a fitted effect of over 55% in size
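DMSO vehicle served as the neutral condition. Each well held 2,000 cells given 5-fluorouridine plus compound; after 16 hr at 37 °C/5% CO2, ONE-Glo was added and luciferase measured 30 min later.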
DT40 TDP1 no CPT: qHTS for Inhibitors of human tyrosyl-DNA phosphodiesterase 1 (TDP1): qHTS in cells in absence of CPT; DT40 Tdp1-/- hTDP1 cells, no CPT, ATP luminescence, 48 h; Potency, µM (doses to about 46.2 µM), for the others: at the highest dose activity change, negative = growth inhibition, usual class: inhibitors; hit rate 15% among 420,000; also: potency is read from the fitted curve at half-maximal effect; nearly all actives have a fitted effect of over 55% in size
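Camptothecin absent (DMSO only). Human TDP1-complemented DT40 knockout cells, 400 cells/well, 37 °C for minimum 48 hr; ATP measured via CellTiter-Glo, 30 min dark incubation, luminescence.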
Gal4-VP16 FLuc: VP16 counterscreen qHTS for inhibitors of ROR gamma transcriptional activity; Drosophila S2 Gal4-VP16 UAS-luciferase, luminescence, 20 h; Potency, µM (series often up to 53.6 µM), without a hit: at the highest dose activity, negative = inhibition, hits mostly inhibitors; hit rate 3.5% among 310,000; AID 2546, 2010;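 also: Gal4-VP16 expression switched on by copper sulfate through the metallothionein promoter; potency is read from the fitted curve at half-maximal effect; nearly all actives have a fitted effect of over 50% in size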
Active calls of the source: *; ? = inconclusive; nt = no result given; [ ] = remark or other dose. Compounds with a hit are over-represented: about 21% of the library has one in this group of screens. Unless noted, calls follow the shape of the dose curve; as a rule, active = well fitted curve in the direction sought with a large enough effect; inconclusive = small, poorly fitted or top-dose-only effect, or another doubt; inactive = no such curve, though single readings can be large; an effect the other way counts as inactive or inconclusive. % is scaled to controls: 0 for no effect and ±100 for the full control effect.

SMILES	DT40 TDP1 CPT	IL-1B inflam inh	RORgamma inh	ELG1 DNA repair	DT40 TDP1 no CPT	Gal4-VP16 FLuc
CC(C)NC1(C#N)CCN(Cc2ccccc2)CC1	13%	3	nt	nt	22%	nt
O=C(COc1cccc(F)c1)Nc1nc(-c2ccccn2)cs1	5.2µM*	90	nt	nt	2.6µM*	nt
O=C(NC(=S)Nc1ccc(N2CCOCC2)c(Cl)c1)c1cccs1	?	-25	?	-6%	?	14µM*
C=CCn1c(SCC(=O)c2[nH]c(C)c(C(C)=O)c2C)nnc1-c1ccncc1	?	15	11%	-14%	26µM*	7%
COc1ccccc1CNC(=O)CN(C)S(=O)(=O)c1ccc(Br)s1	-3%	-15	0%	-11%	-22%	4%
S=c1[nH]nc(-c2ccc(Cl)cc2)n1/N=C/c1ccco1	-18%	-8	3.2µM*	21%	?	?
CCOc1ccc(NS(=O)(=O)c2cnc(Cl)c(Cl)c2)cc1	?	-99*	9%	-2%	?	5%
CCCn1c(CCNc2nc(-c3ccc(Cl)c([N+](=O)[O-])c3)cs2)nc2cc(Cl)c(Cl)cc21	-11%	34	?	?	-5%	-5%
COc1ccc(CCN(C)C(=O)c2cc(-c3ccccc3)nc3ccccc23)cc1OC	?	17	?	?	23µM*	8%
COC(=O)c1c(C)n(-c2ccc(OC)cc2)c2ccc(O)cc12	12µM*	-10	-38%	?	13µM*	-17%
CC(=O)c1cc2c(cc1NC(=O)C1CN(C(C)=O)c3ccccc3O1)OCO2 (stereo unspecified)	15µM*	16	nt	?	21µM*	nt
C/C(=N\NC(=O)COc1ccccc1)c1ccc(O)cc1	-6%	-9	-1%	?	-14%	-21%
Brc1cc(Br)c[n+](CCc2ccccc2)c1	11µM*	nt	nt	nt	14µM*	nt
CN(C)[C@@H](CO)c1nnc([C@H](CC(=O)O)NC(=O)C2CCNCC2)o1	4.6µM*	2	-8%	4%	-1%	0%
O=C(NNCc1ccccc1)c1ccccn1	-13%	-6	nt	nt	-6%	nt
O=C(NCc1nnnn1-c1ccc(F)cc1)C(=O)c1c[nH]c2ccccc12	-21%	34	nt	nt	?	nt
Cc1cccc(C(=O)NCc2nc(-c3ccccc3NC(=O)C3CCCO3)oc2C)c1 (stereo unspecified)	-7%[9.04 µM]	nt	nt	nt	-5%	nt
O=C(NCc1cccc(F)c1)c1[nH]c(C(F)(F)F)nc1-c1ccccc1	?	1	nt	nt	?	nt
S=C(NC1CCCC1)N1CCN(c2ccc(Cl)cc2)CC1	15%	?	-36%	?	?	-17%[10 µM]
O=C(Nc1ccc(/C=C/c2nc3ccccc3o2)cc1)c1ccc(F)cc1	21µM*	15	1%	?	?	3%
Cc1nc(N2CCCC2)ncc1C(=O)N1CCN(c2ccccc2F)CC1	-15%	nt	nt	nt	-6%	nt
Cc1ccnc2c(Cl)c(Cl)ccc12	-9%	nt	nt	nt	-26%	nt
CC(C)[C@@H]1CN=C(N)N1C[C@@H]1CCCN1C[C@H](C)N1C[C@@H](Cc2ccccc2)N(CCc2ccc(Cl)c(Cl)c2)C1=N	?	-75*	nt	4%	?	nt
O=C1C=C(N2CCCCC2)c2ccccc2C1=O	3.7µM*	-97*	nt	nt	6.5µM*	nt
CC(=O)c1c(-c2ccccc2)[nH]c2ccccc12	13µM*	-7	?	-25%	13µM*	2%
